# Assay outcomes as filed in PubChem BioAssay.
# RORgamma inh: inhibitors of mouse ROR gamma transcriptional activity. AID 2551. P51450. Drosophila S2 Gal4-RORgamma UAS-luciferase reporter, 20 h. Potency, µM (doses to about 53.6 µM), usual class: inhibitors. actives 5.4% (n = 310,000); note: nearly all actives have a fitted effect of over 60% in size
#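 Compounds are pin-transferred onto Drosophila Schneider cells expressing a copper-inducible Gal4–ROR gamma transactivation domain fusion. After 1 hr, copper sulfate is added to 700 uM final; luciferase is read 20 hr later.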
# CBFb RUNX1 block: CBF-beta/RUNX1 interaction disruption | Q01196+Q13951 | AlphaScreen CBFb-His/RUNX1-biotin binding, biochemical | Potency, µM (doses to about 59.8 µM), hits mostly inhibitors | 230,000 tested, under 10 active | AID 1477
#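 CBF-beta (His) and RUNX1 (biotin), 30 nM each; 20 min preassociation; + compound, 15 min; + beads 50 ng each (Ni, streptavidin), 90 min; RT; AlphaScreen read.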
# VP16 counter: counter-screen for ROR gamma inhibitors: Gal4-VP16 reporter. Drosophila S2 Gal4-VP16 UAS-luciferase, luminescence, 20 h. AID 2546. Potency, µM (series often up to 53.6 µM), hits mostly inhibitors. actives 3.5% (n = 310,000);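 note: Gal4-VP16 expression switched on by copper sulfate through the metallothionein promoter; nearly all actives have a fitted effect of over 50% in size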
# CtBP-E1A blk: CtBP/E1A binding inhibition | AlphaScreen GST-E1A/His-CtBP binding, 1536-well; active compounds read low | activity change, % (test concentration not listed) | actives 0.49% (n = 340,000) | AID 651724; in the data active = activity change below about -65%; inconclusive = mostly about -30% to -63%
#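 Protein mix (5X: 125 nM each GST-E1A, His-CtBP) was incubated with pinned compound 2 h at 37 deg C in dark, in 50 mM Tris pH 8.0 buffer with 300 mM NaCl. Glutathione donor and nickel acceptor beads followed; AlphaScreen signal read after 1 h.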
# Six1-Eya2 blk: inhibitors of human Six1/Eya2 interaction; Q15475+O00167; AlphaScreen GST-Six1/His-Eya2 binding, biochemical; active compounds read low; activity change, % (concentration not given with the values); actives 0.56% (n = 360,000); AID 651725; in the data active = activity change below about -65%; inconclusive = mostly about -30% to -63%
#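 Six1/Eya2 binding was read as AlphaScreen signal after compounds were pinned into GST-Six1 plus His-tagged Eya2 (5X stock 250/500 nM) in pH 8.0 Tris/NaCl/TCEP buffer, beads added, then incubated 1 h, 37 C, dark.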
# MBNL1-CUG inh: inhibitors of human MBNL1 binding to CUG repeat RNA; Q9NR56; TR-FRET MBNL1-His/biotin-(CUG)12 binding, 665/545 ratio; Potency, µM (titrated, usually from 57.5 µM), actives largely listed as inhibitors; actives 0.036% (n = 280,000); active = well fitted inhibition curve with a large enough effect in the signal ratio, with a control signal flat, not every such curve was filed as active; inconclusive = small, poorly fitted or top-dose-only effect, or effect the other way, or a change in a side signal; inactive = no such curve, though single readings can be large or run the other way; the % refers to the signal ratio
#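 Compounds (final 92 nM to 58 uM) are added to His-tagged MBNL1 and biotin-(CUG)12, then terbium anti-His antibody and streptavidin-XL665 (5 nM final). After 60 min at room temperature, the 665/545 nm ratio is read.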
# A number is an active result; 0 = inactive; ? = inconclusive; - = not tested or not shown. Only some compounds are listed: those with a hit (about 5.5% of all), similar ones and a draw of the others. Unless noted, calls come from the whole dose curve; as a rule, active = well fitted curve in the direction sought with a large enough effect; inconclusive = small, poorly fitted or top-dose-only effect, or another doubt; inactive = no such curve, though single readings can be large; an effect the other way counts as inactive or inconclusive.
SMILES,RORgamma inh,CBFb RUNX1 block,VP16 counter,CtBP-E1A blk,Six1-Eya2 blk,MBNL1-CUG inh
CN(C)S(=O)(=O)c1cccc(NC(=S)N/N=C/c2ccco2)c1,1.1µM,0,3.2µM,0,0,0
O=C(COC(=O)CC1CC2CCC1C2)Nc1ccc(Cl)c(S(=O)(=O)N2CCOCC2)c1 (configuration not stated),-,-,-,-,0,-
CCOc1cccc(-c2nn3c(-c4cc(C)[nH]n4)nnc3s2)c1,0,0,0,-71,?,0
O=C(NC(=S)Nc1ccccc1N1CCOCC1)c1ccco1,14.1µM,0,14.1µM,0,0,0
C/C(=N\NC(=O)CCCNc1ccccc1)c1ccncc1,0,0,0,0,0,0
COc1ccc(CNC(=S)Nc2cccc(C)c2)cc1,10µM,0,20µM,0,0,0
CSc1nnc2c3ccccc3n(CCc3ccccc3)c2n1,0,0,0,0,0,0
O=Cc1cc2cc3c(cc2nc1Cl)OCCO3,0,0,0,0,0,?
Fc1ccc(CN(C2=NCCN2)c2c(Cl)cccc2Cl)cc1,-,0,-,-,-,-
CC(C)C[C@@H]1CC2=C(C(=O)OC(C)(C)O2)[C@H](CCc2ccccc2)O1,-,-,-,0,0,-
Cc1ccc(C(=O)NC(=S)N(C)C2CCCCC2)cc1Br,0.22µM,-,0.5µM,-,-,0
O=c1cc(-c2ccccc2)[nH]n1-c1ccccc1,-,-,-,0,0,-
O=C(C1CC1)N1N=C(c2cccc(Br)c2)CC1(O)C(F)(F)F (configuration not stated),0,-,0,0,0,0
COc1cccc(/C=N/Nc2ncccc2[N+](=O)[O-])c1OC,1.26µM,0,4.47µM,0,0,?
O=C1NC[C@@H](CCCCN2C[C@H](Cc3ccc(O)cc3)N(CCC3CCCCC3)C(=O)C2=O)N(Cc2ccccc2)C1=O,-,-,-,0,0,-
CN1CCN(C(=S)c2cn(Cc3ccc(F)cc3)c3ccccc23)CC1,?,0,0,-,0,0
CC(C)=CCC/C(C)=C/CC/C(C)=C/CSCC(=O)O,?,0,?,-,-,-
Cc1ccc(C(=O)c2c(NC(=O)c3ccccc3C)sc(C)c2C)cc1,0,0,0,?,0,0
CSc1cccc(NC(=S)N2CCCN(Cc3ccc(F)cc3)C2)c1,?,0,0,0,0,0
COc1ccc(C(=O)NCCn2ccc3ccccc32)c(OC)c1,10µM,0,?,0,0,0
Clc1ccc2c(-c3ccccc3)nc(-c3cccs3)nc2c1,-,-,-,0,0,-
Cc1ccc(NC(=S)NNC(=O)c2nn(C)cc2Cl)cc1,?,0,0,0,0,0
C=CCn1c(C(CCCC)CC(O)COCCC)n[nH]c1=S (configuration not stated),7.1µM,0,?,0,0,0
COc1ccc(NC(=O)C(c2ccnc3ccccc23)n2c(=O)c(-c3ccccc3)nc3ccccc32)cc1 (configuration not stated),-,-,-,0,0,-
CS(=O)(=O)N1CCC[C@@]2(CCN(C(c3ccccc3)c3ccccc3)C2)C1,0,-,0,-,-,-
SMILES,RORgamma inh,CBFb RUNX1 block,VP16 counter,CtBP-E1A blk,Six1-Eya2 blk,MBNL1-CUG inh
CC(C)CNc1nc(=S)nc(N(C)C)[nH]1,1.8µM,0,4.5µM,0,0,0
CCCCCCCCNc1ncnc2ccccc12,2.2µM,0,0.35µM,0,0,0
O=C(N/N=C/c1cn(-c2ccccc2)nc1-c1cccs1)c1ccccc1F,5µM,0,6.3µM,0,0,0
Cc1ccc(C)c(SCC(=O)Nc2ccc(S(=O)(=O)Nc3ncccn3)cc2)c1,?,0,0,0,0,0
Cc1ccc(O)c(/C=N/NC(=O)C2=NNC(c3ccccc3)(c3ccccc3)C2)c1,1.4µM,0,2.8µM,-,-,0
C=CCNC(=O)c1c[nH]c2ccc(S(=O)(=O)N(C)c3ccc(OCC)cc3)cc2c1=O,?,-,0,-,0,0
CC(C)(C)C1CCC(C(=O)Nc2nccs2)CC1 (configuration not stated),4.5µM,-,8.9µM,-,0,0
COc1ccc(OC/C(O)=C(\C#N)c2nc3ccccc3[nH]2)cc1,0,0,0,0,0,0
O=C(CC12CC3CC(CC(C3)C1)C2)NC(=S)NCc1ccccc1,2µM,0,1.6µM,0,0,0
